The list is not random: actives were taken first. Their share in the collection is about 2.9%.
12-LOX inh: Primary qHTS assay for inhibitors of human arachidonate 12S-lipoxygenase (ALOX12): Round 2; AID 1671190, 2021; 1.1% of 580,000 active; Potency, µM (top dose mostly 108 µM), inactives show at the highest dose activity change, negative = inhibition, hits mostly inhibitors; purified 12hLO, xylenol orange hydroperoxide absorbance; Polyunsaturated fatty acid lipoxygenase ALOX12 (Homo sapiens), P18054; note: potency is the fitted concentration of half-maximal effect; % is set by controls: 0 for no effect and ±100 for the full control effect
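Purified human 12hLO at 150 nM in 25 mM Hepes, 0.01% Triton X-100, pH 7.0, preincubated 15 min at room temperature with compound. Reaction started with 40 uM arachidonic acid, 30 min at room temperature. Hydroperoxide measured by Fe-xylenol orange, 573/405 nm absorbance ratio.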
Pol beta inh: qHTS Assay for Inhibitors of DNA Polymerase Beta | Pol beta primer extension/strand displacement, fluorescence kinetic | Potency, µM (top dose mostly 114 µM), for the others: at the top dose activity change, negative = inhibition, actives largely listed as inhibitors | 1.3% of 340,000 active; note: potency is the fitted concentration of half-maximal effect; % is set by controls: 0 for no effect and ±100 for the full control effect
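Kinetic readout of DNA synthesis with strand displacement by Pol beta. Compound and 10 nM enzyme sit 15 min at room temperature; 50 nM substrate starts the reaction, read immediately and at 10 min.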
POLH inh: qHTS for Inhibitors of Polymerase Eta; recombinant Pol eta, fluorescent DNA replication assay; DNA polymerase eta (Homo sapiens), Q9Y253; 1.2% of 390,000 active; AID 588591, 2011; Potency, µM (top dose mostly 114 µM), for the others: top-dose activity change, negative = inhibition, hits mostly inhibitors; note: potency is the fitted concentration of half-maximal effect; % is set by controls: 0 for no effect and ±100 for the full control effect
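Pol eta at 10 nM preincubated with compounds 15 min at room temperature; reaction started with fluorescent substrate (50 nM final) and read kinetically at 0 and 10 min.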
PI5P4K alpha inh: qHTS for Inhibitors of phosphatidylinositol 5-phosphate 4-kinase (PI5P4K). Phosphatidylinositol 5-phosphate 4-kinase type-2 alpha (Homo sapiens), P48426. PI5P4Kalpha enzyme, ADP-Glo luminescence, 60 min; active compounds read low. max response, %. 1.2% of 330,000 active. AID 652105, 2013; active = max response of -50% or lower; inconclusive = between -30% and -50%; inactive = -30% or higher; note: value at the top dose of about 77 µM; % is set by controls: 0 for no effect and ±100 for the full control effect
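Luminescence from ADP-Glo served as readout of PI5P4Kalpha activity in a qHTS format. Reaction: enzyme, substrate, compound, ATP at 5 microM final, 60 min at RT.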
POLI inh: qHTS for Inhibitors of Polymerase Iota; AID 588590, 2011; 1% of 390,000 active; DNA polymerase iota (Homo sapiens), Q9UNA4; Potency, µM (series often up to 115 µM), for inactives: at the highest dose activity, negative = inhibition, hits mostly inhibitors; Pol iota fluorescent replication assay, 10 min; note: potency is the fitted concentration of half-maximal effect
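Fluorescent replication assay read twice, at 0 min and 10 min after adding 50 nM (final) substrate. Enzyme (10 nM) and compounds were first incubated 15 min at room temperature; enzyme-free buffer wells were negative controls.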
Pol kappa inh: qHTS for Inhibitors of Polymerase Kappa | DNA polymerase kappa (Homo sapiens), Q9UBT6 | purified Pol kappa, fluorescent DNA synthesis assay, 10 min | Potency, µM (doses to about 107 µM), for the others: top-dose activity, negative = inhibition, usual class: inhibitors | 0.53% of 400,000 active | AID 588579, 2011; note: potency is the fitted concentration of half-maximal effect; % is set by controls: 0 for no effect and ±100 for the full control effect
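First, compounds were pin-transferred onto 10 nM Pol kappa. After 15 min at room temperature, substrate was added to 50 nM final. Fluorescence was then measured kinetically at 0 and 10 min.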
The depositor's hits bear a star; u = inconclusive; x = no result given; ! = repeats disagree; [ ] = another dose, or the depositor's remark. Unless noted, calls come from the whole dose curve; as a rule, active = well fitted inhibition curve with a large enough effect; inconclusive = small, poorly fitted or top-dose-only effect, or another doubt; inactive = no such curve, though single readings can be large or run the other way.

SMILES	12-LOX inh	Pol beta inh	POLH inh	PI5P4K alpha inh	POLI inh	Pol kappa inh
O=C(COc1cccc(F)c1)Nc1nc(-c2cccnc2)cs1	359%	x	3%	-6	29%	-20%
CC(=O)Oc1ccc2occ(-c3ccccc3)c2c1	0%	56µM*	-10%	3	-14%	-10%
Cc1ccccc1NC(=S)NC(=O)/C=C/c1ccco1	0%	32µM*	18µM*	-58*	u	u
Cc1ccc(C)n1C1C(=O)N(Cc2ccc(C(F)(F)F)cc2)c2ccc(Cl)cc21 (centres undefined)	10µM*	x	x	x	x	x
CCOc1cc(/C=C2/C(=N)N3C(=NC2=O)SN=C3S(C)(=O)=O)ccc1OC(=O)c1ccco1	x	5%	3%	u	u	-28%
O=C1CC(C(=O)Nc2ccc3c(c2)OCCO3)N=C(Nc2ccc(F)cc2)N1 (centres undefined)	-19%	x	x	x	x	x
Cc1nc(SCc2nc3ccccc3[nH]2)c2oc3cc(Br)ccc3c2n1	-5%	x	1%	x	0%	-8%
COC(=O)Cc1ccc(NC(=S)NCCO)cc1	2%	-3%	-27%	-2	145%	1%
COc1ccccc1C1CC(c2ccc(NS(C)(=O)=O)cc2)=NN1C(=O)c1ccccc1 (centres undefined)	-19%	0%	-10%	3	12%	-5%
COc1ccccc1OCCCSc1nc(-c2ccc(C(C)(C)C)cc2)nc2cc(=O)[nH]n12	1%	u	79µM*	x	u	u
O=C(CSc1ccccc1)Nc1nc2ccccc2[nH]1	-10%	-2%[57.1 µM]	-6%	-3	-6%	-8%
Oc1c(Br)cc(/C=N/Nc2nncc3ccccc23)cc1Br	x	-7%	u	-62*	21%	-27%
COc1ccc2c(C)c(CC(=O)NCCc3ccccc3F)c(=O)oc2c1C	-2%	x	x	x	x	x
COCCCNC(=O)c1cc2cc(S(=O)(=O)N(C)C)ccc2n1C	-1%	x	x	x	x	x
CCc1nnsc1C(=O)NC(C)c1ccc(OC(C)C)c(OC)c1 (centres undefined)	-18%	x	x	x	x	x
O=C(CSC1=NCCS1)N(Cc1ccc(Cl)cc1)C12CC3CC(CC(C3)C1)C2	4%	x	x	x	x	x
O=C(O)Cn1ccc2cc(OCCc3cccc(-c4ccc(Cl)cc4)c3)cnc21	45µM*	x	x	x	x	x
C=CC[n+]1ccc(/C=C2\C=Cc3cc(C)ccc3N2CC)c2ccccc21	x	u	-15%	u	u	50µM*
Cc1nn2c(c1-c1cccnc1N1CCOCC1)N(CCC(C)C)CCC2	18µM*	x	x	x	x	x
O=C(CCSCc1ccccc1Cl)NCc1ccco1	11%	19%	7%	1	104%	-16%
Cc1ccc(-n2nc3c(N4CCCC(C(=O)NCCN(C)C)C4)nnc(C)c3c2C)cc1 (centres undefined)	-24%	x	x	x	x	x
COc1ccc(C(=O)C(Br)C(=O)c2ccc(OC)cc2)cc1	6.3µM*	x	x	x	x	x
Cc1csc2nc3cc(C(N)=O)ccc3c(=O)n12	-5%	1%	-13%	-8	18%	12%
O=C(Cn1sc2ccccc2c1=O)NC12CC3CC(CC(C3)C1)C2	x	1%	0%	-91*	u	-3%
O=C(C1=C(O)C(=O)N(c2nncs2)C1c1ccccc1)c1cccs1 (centres undefined)	0.56µM*	x	x	x	x	x
O=C(O)C(c1c[nH]c2ccccc12)N1CCN(c2nsc3ccccc23)CC1 (centres undefined)	-6%	x	x	x	x	x
[N-]=C=C1C(=S)NC(=O)[C@H]([n+]2ccccc2)[C@H]1c1ccc(Cl)cc1	10µM*	u	3%	u	10%	2%
Cc1ccc(-c2cc(C(=O)OC(C)C(=O)NC3CCCC3)c3ccccc3n2)o1 (centres undefined)	6.3µM*	x	x	x	x	x
Cc1cccc(NC(=S)NC(=O)c2ccc(-c3ccccc3)cc2)n1	35µM*	-3%	-11%	12	21%	-9%
CCN(CC)C(=O)c1coc(COc2ccc3c(c2)C(c2cccc(F)c2)N(C(=O)C(C)C)CC3)n1 (centres undefined)	5%	x	x	x	x	x

Assay outcomes as filed in PubChem BioAssay.
